# Screens deposited in PubChem by several laboratories.
# PDI inh = inhibitors of human PDI, primary screen, biochemical, turbidity, single point, plate reader. PDI insulin aggregation turbidity, A650, 90 min. hit rate 0.052% among 350,000. inhibition, % at 10 µM;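 active = mean inhibition across replicates of 30% or more, whatever share of single replicates reach that level; inconclusive = mean inhibition below 30% while every single replicate reaches 30%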
# CendR NRP1 mod = modulators of CendR peptide binding to NRP-1, primary screen, biochemical, fluorescence polarization, uHTS. Neuropilin-1 (Homo sapiens), O14786. FAM-RPARPAR peptide binding to NRP-1. inhibition, % at 25 µM. hit rate 0.85% among 360,000;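 active = inhibition or corrected inhibition above about 18%, plus a signal ratio from 0.5 to 1.5, limit read from the data, passing the limit was not always enough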
# ERp5 block = inhibitors of ERp5-driven insulin aggregation, primary screen, biochemical, turbidity, absorbance 650 nm, single point. 90 min. AID 651711, 2012. hit rate 0.05% among 350,000. inhibition, % at 9.99 µM. Protein disulfide-isomerase A6 (Homo sapiens), Q15084;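 active = mean replicate inhibition above about 25%, with every replicate also reaching it, limit read from the data, passing the limit was not always enough; inconclusive = only one of those two criteria met; inactive = neither criterion met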
# Target sequence (Q15084 whole entry, looked up): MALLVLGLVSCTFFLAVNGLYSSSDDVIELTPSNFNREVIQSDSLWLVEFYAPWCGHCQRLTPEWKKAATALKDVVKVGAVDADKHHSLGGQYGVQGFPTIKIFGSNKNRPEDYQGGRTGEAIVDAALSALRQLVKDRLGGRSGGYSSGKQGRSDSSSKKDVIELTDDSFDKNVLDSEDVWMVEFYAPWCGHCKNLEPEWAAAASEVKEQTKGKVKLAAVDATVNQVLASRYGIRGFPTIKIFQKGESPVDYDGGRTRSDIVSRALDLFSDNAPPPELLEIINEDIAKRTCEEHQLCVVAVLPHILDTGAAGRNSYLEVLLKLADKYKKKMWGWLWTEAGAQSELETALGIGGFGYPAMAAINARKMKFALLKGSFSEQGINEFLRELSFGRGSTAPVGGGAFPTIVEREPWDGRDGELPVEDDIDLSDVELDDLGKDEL
# ALR H2O2 inh = inhibitors of human ALR sulfhydryl oxidase, primary screen, biochemical, H2O2 detection, HRP-luminol luminescence, single point. inhibition, % (test concentration not listed). AID 485317, 2010. purified ALR, DTT oxidation. FAD-linked sulfhydryl oxidase ALR (Homo sapiens), P55789. hit rate 3.8% among 290,000;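 active = mean replicate inhibition above about 79%, with every replicate also reaching it, limit read from the data; inconclusive = only one of the two criteria met; inactive = mean below limit and not every replicate reaching it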
# Target sequence (P55789 whole entry, looked up): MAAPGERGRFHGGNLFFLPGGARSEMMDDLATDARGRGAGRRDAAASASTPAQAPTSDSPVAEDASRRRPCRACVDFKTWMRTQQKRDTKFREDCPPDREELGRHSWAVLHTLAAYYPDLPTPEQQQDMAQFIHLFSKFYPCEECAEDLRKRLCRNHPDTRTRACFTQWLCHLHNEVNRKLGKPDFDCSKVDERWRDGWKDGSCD
# ARNT TACC3 PPI = disruptors of ARNT/TACC3 protein interaction, primary screen, biochemical, AlphaScreen, single concentration | Transforming acidic coiled-coil-containing protein 3 (Homo sapiens), Q9Y6A5 | AlphaScreen His-ARNT PAS-B/GST-TACC3 binding, luminescence; TACC3 fragment carries E629A point mutation | inhibition, % at 9.99 µM | hit rate 0.66% among 390,000;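 active = mean inhibition of replicates at least 50% and at least half of replicates each reaching 50%; inconclusive = half or more replicates reach 50% but mean below 50%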;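 note: 0% = complete ARNT plus TACC3 wells and 100% = ARNT alone without TACC3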
# PglD DTNB = C. jejuni PglD acetyltransferase inhibitors, primary screen, biochemical, DTNB colorimetric, single point; purified PglD enzyme, DTNB colorimetric CoA detection; inhibition, % at 12.5 µM; hit rate 0.098% among 360,000; AID 602405, 2012; in the data active = inhibition above about 16%, passing the limit was not always enough; inconclusive = no clear call, values can overlap the other calls
# Numbers without * were called inactive; ? = inconclusive; nt = not tested or not shown. The sample as a whole holds a higher share of hits than the screen did.
SMILES,PDI inh,CendR NRP1 mod,ERp5 block,ALR H2O2 inh,ARNT TACC3 PPI,PglD DTNB
CC(=O)N1CC2(C1)[C@H](c1ccc(-c3cccc(C#N)c3)cc1)[C@H](CO)N2CCC(F)(F)F,nt,nt,0,nt,nt,nt
CC12CN3CC(C)(CN(C1)C3c1ccc(Br)cc1O)C2 (stereo unspecified),13,2,nt,99*,1,0
C[C@@H]1CN([C@@H](C)CO)C(=O)c2cc(Br)cnc2O[C@@H]1CN(C)C(=O)c1ccccc1F,nt,nt,-6,nt,-12,1
CC(=O)N(C)C[C@@H]1Oc2cc(C#Cc3ccncc3)ccc2S(=O)(=O)N([C@H](C)CO)C[C@@H]1C,nt,nt,4,nt,-4,2
CCc1c(O)nc(SCC(=O)N2CCOCC2)n(-c2ccccc2)c1=O,-2,-42,nt,96*,-2,-9
CSc1nsc(SCC(=O)N2CCc3ccccc32)n1,0,19*,nt,-15,-3,-2
Cc1ccc(NC(=O)C2CCCN2C(=O)OCc2ccccc2)c(O)c1 (stereo unspecified),2,5,3,86*,-11,-4
CCN1C(=O)CC(N2CCC(Nc3ccc(OC)cc3)CC2)C1=O (stereo unspecified),10,8,nt,98*,-10,-1
CCc1c(C)sc(NC(=O)c2cc(C)on2)c1C#N,7,7,nt,85*,-15,-4
Cc1occc1C(=O)NNC(=S)Nc1cccc([N+](=O)[O-])c1,-4,24,1,98*,15,-5
CCOCCCNC(=O)C(c1ccc(C)cc1)N(Cc1cccs1)C(=O)c1ccccc1O (stereo unspecified),0,29*,1,-11,0,nt
CCCC(=O)N1CCC2(CC1)CN(C(=O)C1CC1)[C@H](CO)c1[nH]c3cc(OC)ccc3c12,nt,nt,0,nt,nt,nt
COc1cc(/C=N/NC(=O)c2nc(-c3ccccc3)n(-c3ccccc3)n2)ccc1O,-7,-5,nt,85*,5,-5
COc1ccc(N2CCN(CCCNC(=O)CCCn3c(=O)[nH]c4ccsc4c3=O)CC2)cc1,5,4,nt,93*,4,11
O=C(c1ccncc1)N1CC2(C1)[C@@H](c1ccccc1)[C@@H](CO)N2C(=O)CC1CC1,nt,nt,-4,nt,nt,nt
CCOc1ccc(C(=O)NC2CCN(C(=S)NCc3ccco3)CC2)cc1,-3,26*,nt,1,-5,nt
CC(=O)N1[C@@H]2Cn3c(ccc(-c4cccnc4)c3=O)[C@H]1[C@@H](C(=O)N1CCc3ccccc3C1)[C@@H]2CO,nt,nt,-3,nt,-6,0
OC(CSc1ccc(F)cc1)CN1CCN(c2ccccc2)CC1 (stereo unspecified),24,2,3,87*,0,nt
N#C[C@@H]1[C@@H](c2ccccc2C2=CCCCC2)[C@@H](CO)N1S(=O)(=O)c1ccccc1,nt,nt,1,nt,nt,nt
COc1ccc(CN(C)C[C@H]2Oc3ccc(NS(=O)(=O)c4cn(C)cn4)cc3CC(=O)N([C@@H](C)CO)C[C@@H]2C)cc1,nt,nt,-2,nt,2,-1
O=C(CCN1CCCCC1)N[C@@H]1CC[C@@H](CCNS(=O)(=O)c2ccccc2)O[C@H]1CO,nt,nt,-3,nt,nt,1
COCCn1c(SCC(=O)Nc2cccc(NC(C)=O)c2)nc2c([nH]c3ccccc32)c1=O,-1,4,0,98*,-4,0
COc1ccc(/C=N/NC(=O)CCn2nc(C)cc2C)cc1,1,11,2,-17,-21,-4
COc1cccc(-c2ccc([C@@H]3[C@@H](CO)N4C(=O)CN(C(=O)CN5CCOCC5)C[C@H]34)cc2)c1,nt,nt,-1,nt,nt,nt
COCCN(CCOC)S(=O)(=O)c1ccc(C(=O)Nc2nnc(C)o2)cc1,3,1,nt,-35,57*,-6
SMILES,PDI inh,CendR NRP1 mod,ERp5 block,ALR H2O2 inh,ARNT TACC3 PPI,PglD DTNB
CCCC#Cc1cnc2c(c1)C(=O)N([C@H](C)CO)C[C@@H](C)[C@@H](CN(C)C(=O)c1ccccc1)O2,nt,nt,1,nt,-3,-1
Cc1ccc(OCC(=O)N/N=C\c2ccc(O)cc2)c([N+](=O)[O-])c1,-10,1,1,87*,-7,nt
COc1ccc(-c2ccc3c(c2)[C@@H]2[C@@H](CCN2S(=O)(=O)c2ccccc2F)[C@H](CO)N3C)cc1,nt,nt,1,nt,0,0
Oc1cccc(NC(=S)N=Nc2c(O)[nH]c3ccc(Br)cc23)c1,3,-14,0,99*,24,0
C[C@@H]1CN([C@@H](C)CO)S(=O)(=O)c2ccc(C#CC3CCCC3)cc2O[C@@H]1CN(C)Cc1cncnc1,nt,nt,0,nt,10,9
COc1ccc(CN(C)C[C@H]2Oc3ccc(NC(=O)C4CC4)cc3C(=O)N([C@@H](C)CO)C[C@H]2C)cc1,nt,nt,4,nt,-5,13
O=C(CSc1ccccc1F)NCCN1C(=O)CSC1=O,0,-1,-2,1,-5,5
C[C@H]1CN([C@@H](C)CO)C(=O)c2cc(C#CCN(C)C)cnc2O[C@@H]1CN(C)S(=O)(=O)c1ccccc1,nt,nt,1,nt,0,1
CN(CC(=O)Nc1ccccc1Cl)C(=O)C1CSC2(C)CCC(=O)N12 (stereo unspecified),3,21*,-1,-8,-3,3
CCOCCCNC(=O)c1cc2c(-c3ccc(Cl)cc3)nn(C)c2s1,6,2,-2,39,-2,-2
Cc1[nH][nH]c(=O)c1C(c1ccc(-c2cccc(C(=O)O)c2)o1)c1c(C)[nH][nH]c1=O,-2,-1,4,36,10,nt
O=C(CSC1CN(C(c2ccccc2)c2ccccc2)C1)N/N=C/c1ccccc1,-1,41*,2,-11,6,nt
O=C(Nc1cc(-c2ccccc2)[nH]n1)c1ccccc1,2,25*,2,11,-24,3
O=C(O)c1ccccc1NS(=O)(=O)c1cccc(-n2sc3ccccc3c2=O)c1,-19,-98,-1,98*,-4,3
COc1cccc(C(=O)N2CCN=C2SCc2cccnc2)c1OC,-4,6,3,100*,-1,-2
C[C@@H]1CN([C@H](C)CO)C(=O)c2cccc(NC(=O)Nc3cccc4ccccc34)c2O[C@H]1CN(C)C(=O)Nc1ccc(C(F)(F)F)cc1,nt,nt,62*,nt,13,1
Oc1ccc(/C=N/N=C/c2ccc(O)c(O)c2)cc1O,0,-46,-6,99*,13,4
COCC(=O)N1CC[C@H]2[C@@H]1c1cc(-c3ccc(OC)cc3)ccc1N(C)[C@H]2CO,nt,nt,3,nt,-3,2
FC(F)(F)c1cc(-c2ccco2)nc(NCc2ccccc2)n1,3,-18,nt,98*,-11,5
COc1ccc(N2CCN(C(CNC(=O)COc3ccccc3)c3ccco3)CC2)cc1 (stereo unspecified),4,-2,6,89*,11,0
CCOC(=O)c1[nH]c2ccccc2c1NC(C)=O,9,1,-3,-7,-9,nt
O=C(Nc1ccc(F)cc1)N[C@@H]1CC[C@@H](CC(=O)N2CCCCC2)O[C@H]1CO,nt,nt,-1,nt,nt,7
